Sampled rows, rich in hits. Any-hit rate of the full collection: about 12%.
L3MBTL1 block – qHTS Assay for the Inhibitors of L3MBTL1 | AlphaScreen L3MBTL1–H3K9me1 peptide binding | Potency, µM (highest dose often 57.1 µM), hits mostly inhibitors | 230,000 tested, 0.66% active | AID 485360, 2010; note: nearly all actives have a fitted effect of over 60% in size
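First, the protein-peptide complex forms for 30 min at room temperature (L3MBTL1 50 nM, biotinylated H3K9me1 peptide 75 nM). Next, compounds are pin-transferred and incubated 30 min. Finally, AlphaScreen beads are added and read after 30 min.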
BAZ2B inh – qHTS Assay for Inhibitors of BAZ2B; Bromodomain adjacent to zinc finger domain protein 2B (Homo sapiens), Q9UIF8; AlphaScreen BAZ2B-H3K14Ac peptide displacement; Potency, µM (doses to about 114 µM), most hits filed as inhibitors; 360,000 tested, 4.4% active; AID 504333, 2011; note: nearly all actives have a fitted effect of over 60% in size
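Compounds, titrated to a top concentration of 110 uM, were incubated 30 min at room temperature with preformed BAZ2B/acetyl-K14 H3 peptide complex (50 nM each). Proximity signal was measured by AlphaScreen after 20 min with beads.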
Sfp PPTase inh – qHTS Assay for Inhibitors of Bacillus subtilis Sfp phosphopantetheinyl transferase (PPTase) | 4'-phosphopantetheinyl transferase ffp (Bacillus subtilis), Q9F4F7 | Biochemical Sfp PPTase activity, qHTS | Potency, µM, hits mostly inhibitors | 310,000 tested, 3.5% active;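 note: the enzyme is Sfp with the accession as filed and its product quenches rhodamine fluorescence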
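Reaction rates are the 30-min fluorescence difference (ex 525, em 598 nm) in wells containing 15 nM Sfp, 5 uM rhodamine-CoA and 12.5 uM BHQ-2-YbbR at pH 7.6 with 10 mM MgCl2.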
G9a inh – qHTS Assay for Inhibitors of Histone Lysine Methyltransferase G9a; G9a H3K9 monomethylation, AlphaScreen, 2 h; 350,000 tested, 8.8% active; Histone-lysine N-methyltransferase EHMT2 (Homo sapiens), Q96KQ7; Potency, µM (doses to about 102 µM), usual class: inhibitors; note: nearly all actives have a fitted effect of over 75% in size
Target sequence (Q96KQ7 913-1193 limits assumed): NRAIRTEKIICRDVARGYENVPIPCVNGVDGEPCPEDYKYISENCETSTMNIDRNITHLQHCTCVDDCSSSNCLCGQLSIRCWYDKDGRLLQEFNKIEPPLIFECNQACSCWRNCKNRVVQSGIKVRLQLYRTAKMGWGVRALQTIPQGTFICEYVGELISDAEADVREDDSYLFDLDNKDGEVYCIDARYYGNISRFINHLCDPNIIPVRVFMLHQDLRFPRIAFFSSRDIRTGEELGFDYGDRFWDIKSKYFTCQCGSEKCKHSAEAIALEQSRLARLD
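Chemiluminescent proximity detection of H3K9 monomethylation, read after 10 min bead incubation in the dark. Reaction: 20 nM G9a, 500 nM biotin-H3K9 peptide, 20 uM SAM cofactor, 2 h, room temperature, following 15 min enzyme-compound preincubation.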
HP1b binding inh – HTS for Inhibitors of HP1-beta Chromodomain Interactions with Methylated Histone Tails; AlphaScreen HP1-beta / biotin-H3K9me3 peptide binding; Potency, µM (doses to about 114 µM), hits mostly inhibitors; 390,000 tested, 0.56% active; AID 540317, 2011; note: nearly all actives have a fitted effect of over 70% in size
Target sequence (P83916 whole entry, looked up): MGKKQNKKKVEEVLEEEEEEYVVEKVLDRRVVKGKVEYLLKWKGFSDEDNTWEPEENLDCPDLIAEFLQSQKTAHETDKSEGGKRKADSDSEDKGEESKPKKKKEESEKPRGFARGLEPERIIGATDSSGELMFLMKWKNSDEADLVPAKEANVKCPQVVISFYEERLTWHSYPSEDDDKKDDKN
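HP1-beta protein (50 nM final) preincubated 30 min at room temperature with biotinylated H3(1-18)K9me3 peptide (50 nM) in PBS pH 7.4, 0.01% Tween-20, then compound added for 30 min. AlphaScreen streptavidin donor/nickel chelate acceptor beads (10 ug/mL final), 30 min dark, luminescence read.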
JMJD2A Tudor – qHTS Assay for Inhibitors of JMJD2A-Tudor Domain; Lysine-specific demethylase 4A (Homo sapiens), O75164; AlphaScreen JMJD2A-Tudor / H3K4me3 peptide binding; Potency, µM (series often up to 114 µM), hits mostly inhibitors; 390,000 tested, 4.4% active; AID 504339, 2011; note: nearly all actives have a fitted effect of over 50% in size
A number is an active result; [ ] = another dose, or the depositor's remark. Calls come from the whole dose curve; as a rule, active = well fitted curve in the direction sought with a large enough effect; inconclusive = small, poorly fitted or top-dose-only effect, or another doubt; inactive = no such curve, though single readings can be large; an effect the other way counts as inactive or inconclusive.

Results for Cc1nnc(NC(=O)C2CCN(C(=O)c3ccsc3)CC2)s1 ?
HP1b binding inh: inactive; JMJD2A Tudor: inactive

Results for Cc1cc(C)c(NC(=O)CSc2nnc(-c3ccncc3)n2Cc2ccco2)c(Cl)c1 ?
L3MBTL1 block: inactive; BAZ2B inh: inactive; Sfp PPTase inh: 20µM; G9a inh: 50.1µM; HP1b binding inh: inactive; JMJD2A Tudor: inactive

What do the screens show for `COCc1nnc(NC(=O)c2ccc(S(=O)(=O)N(C)c3ccccc3)cc2)o1`?
L3MBTL1 block: inactive; BAZ2B inh: inconclusive; Sfp PPTase inh: inactive; G9a inh: inactive; HP1b binding inh: inactive; JMJD2A Tudor: 79µM

Results for c1ccc(-c2nc(N3CCOCC3)sc2-c2ccccc2)cc1 ?
BAZ2B inh: inactive; Sfp PPTase inh: inactive; G9a inh: inactive; HP1b binding inh: inactive; JMJD2A Tudor: inactive

What do the screens show for `CC(C)(C)C(=O)OCCNc1nc(-c2cccs2)nc2ccccc12`?
HP1b binding inh: inactive; JMJD2A Tudor: inactive

How did CC(C)(C)C1CCC(=NNS(=O)(=O)c2ccc(Br)cc2)CC1 (stereo not drawn) do in these assays?
L3MBTL1 block: inactive; BAZ2B inh: inactive; Sfp PPTase inh: inactive; G9a inh: 7.94µM; HP1b binding inh: inactive; JMJD2A Tudor: inactive

How did Cc1ccc(S(=O)(=O)N2CCCC2C(=O)OCc2ccccc2)cc1 (stereo not drawn) do in these assays?
L3MBTL1 block: inactive; BAZ2B inh: inactive; Sfp PPTase inh: inactive; G9a inh: inactive; HP1b binding inh: inactive; JMJD2A Tudor: inactive

Results for COc1cc(-c2nnc(SCC(=O)c3cc(C)n(CC4CCCO4)c3C)o2)cc(OC)c1OC (stereo not drawn) ?
L3MBTL1 block: inactive[11.4 µM]; BAZ2B inh: inactive; Sfp PPTase inh: 89.1µM; G9a inh: inactive[12.7 µM]; HP1b binding inh: inactive; JMJD2A Tudor: inconclusive

What do the screens show for `S=c1[nH]nc(C2CCCCC2)n1/N=C/c1ccccc1`?
BAZ2B inh: inactive; Sfp PPTase inh: inactive; G9a inh: 20µM; HP1b binding inh: inactive; JMJD2A Tudor: 56µM

Results for O=C(N/N=C/C=C/c1ccc([N+](=O)[O-])cc1)C1COc2ccccc2O1 (stereo not drawn) ?
L3MBTL1 block: inactive; BAZ2B inh: inactive; Sfp PPTase inh: inactive; G9a inh: inactive; HP1b binding inh: inactive; JMJD2A Tudor: inactive

What do the screens show for `CCN(CC)S(=O)(=O)c1ccc(/C=C/C(=O)OCC(=O)NCc2cccs2)cc1`?
L3MBTL1 block: inactive; BAZ2B inh: inactive; G9a inh: inactive; HP1b binding inh: inactive; JMJD2A Tudor: inactive

What do the screens show for `COc1ccccc1-n1c(-c2ccc(Cl)cc2)c[nH]c1=S`?
L3MBTL1 block: inactive; BAZ2B inh: inconclusive; Sfp PPTase inh: inactive; G9a inh: inconclusive; HP1b binding inh: inactive; JMJD2A Tudor: inconclusive

What do the screens show for `CCc1nc(Nc2ccccc2OC)c2oc3ccccc3c2n1`?
BAZ2B inh: inactive; Sfp PPTase inh: inactive; G9a inh: 50µM; HP1b binding inh: inactive; JMJD2A Tudor: inactive

What do the screens show for `CC(C)C(NC(=O)OCc1ccccc1)C(=O)OCC(=O)NCc1ccco1` (stereo not drawn)?
L3MBTL1 block: inconclusive; BAZ2B inh: 50µM; Sfp PPTase inh: 56µM; G9a inh: inactive; HP1b binding inh: inactive; JMJD2A Tudor: 56µM

How did COC(=O)/C(=N/Nc1ccccc1Cl)Sc1nnc(C(O)c2ccccc2)n1-c1ccccc1 (stereo not drawn) do in these assays?
L3MBTL1 block: inactive; BAZ2B inh: inactive; Sfp PPTase inh: inactive; G9a inh: 45µM; HP1b binding inh: inactive; JMJD2A Tudor: inactive

What do the screens show for `O=C(NC(Cc1ccccc1)C(=O)O)/C(=C\c1ccc(Cl)cc1)NC(=O)c1ccccc1` (stereo not drawn)?
L3MBTL1 block: inactive; BAZ2B inh: inactive; Sfp PPTase inh: inactive; G9a inh: inconclusive; HP1b binding inh: inactive; JMJD2A Tudor: inactive

How did CCN(C(=O)c1cc(S(=O)(=O)N2CCCC2)cn1C)c1ccc(OC)cc1 do in these assays?
BAZ2B inh: inactive; G9a inh: inactive; HP1b binding inh: inactive; JMJD2A Tudor: inactive

Results for CC(=O)c1cc(NC(=O)c2ccc([N+](=O)[O-])cc2)c(=O)oc1C ?
L3MBTL1 block: inactive; BAZ2B inh: inactive; Sfp PPTase inh: 16µM; G9a inh: 22µM; HP1b binding inh: inactive; JMJD2A Tudor: inactive

Results for COc1ccc(-n2c(NN)nc3sc4c(c3c2=O)CCCC4)cc1 ?
L3MBTL1 block: inactive; BAZ2B inh: inactive; Sfp PPTase inh: inactive; G9a inh: 50µM; HP1b binding inh: inactive; JMJD2A Tudor: inactive

How did COc1ccc2ccccc2c1/C=N/NC(=O)c1cccc([N+](=O)[O-])c1 do in these assays?
BAZ2B inh: inactive; Sfp PPTase inh: inactive; G9a inh: inactive; HP1b binding inh: inactive; JMJD2A Tudor: inactive

How did Cc1cccc(C(=O)NNC(=O)CSc2nnc(C3CC3)n2C)c1 do in these assays?
BAZ2B inh: inactive; Sfp PPTase inh: inactive; G9a inh: inactive; HP1b binding inh: inactive; JMJD2A Tudor: inactive

What do the screens show for `O=S(=O)(c1ccc2ccccc2c1)N1CCN(C2CCN(Cc3ccccc3)CC2)CC1`?
BAZ2B inh: 28µM; Sfp PPTase inh: inconclusive; G9a inh: 5µM; HP1b binding inh: inactive; JMJD2A Tudor: 0.89µM

Results for O=C(Nc1ccc(S(=O)(=O)Nc2nccs2)cc1)c1cc(-c2ccccc2)nc2ccccc12 ?
L3MBTL1 block: inactive; BAZ2B inh: inconclusive; Sfp PPTase inh: inactive; G9a inh: 7.94µM; HP1b binding inh: inconclusive; JMJD2A Tudor: 31.6µM

Results for Cc1ccc(C(=O)NCc2ccccn2)cc1NC1=NC2CS(=O)(=O)CC2S1 (stereo not drawn) ?
L3MBTL1 block: inactive; BAZ2B inh: inactive; Sfp PPTase inh: inactive; G9a inh: inactive; HP1b binding inh: inactive; JMJD2A Tudor: inactive

Results for CC(C)CCn1c(=O)c2sccc2n2c(CCCC(=O)NC3CCC(C)CC3)nnc12 (stereo not drawn) ?
BAZ2B inh: inactive; G9a inh: inactive; HP1b binding inh: inactive; JMJD2A Tudor: inactive

How did O=C(C[C@@H]1C/C=C\CC[C@@H](Cc2ccc(F)cc2)C(=O)OC[C@@H](Cc2ccccc2)NC1=O)NCCO do in these assays?
L3MBTL1 block: inactive; HP1b binding inh: inactive; JMJD2A Tudor: inactive

Results for N#Cc1c(-c2ccco2)cc(-c2ccccc2)[nH]c1=O ?
BAZ2B inh: 70.8µM; Sfp PPTase inh: inconclusive; HP1b binding inh: inactive; JMJD2A Tudor: inconclusive

Results for COc1ccc(-c2nn3c(COc4ccccc4)nnc3s2)cc1OC ?
L3MBTL1 block: inactive; BAZ2B inh: inactive; Sfp PPTase inh: inconclusive; G9a inh: inconclusive; HP1b binding inh: inactive; JMJD2A Tudor: inactive

Results for Cc1cccc(N2CCN(C(c3ccc(F)cc3)c3nnc(-c4ccccc4)o3)CC2)c1C (stereo not drawn) ?
BAZ2B inh: 50µM; G9a inh: inconclusive; HP1b binding inh: inactive; JMJD2A Tudor: inconclusive
